MCF10A rereplic: A quantitative high throughput screen for small molecules that induce DNA re-replication in MCF 10a normal breast cells; MCF 10A DNA re-replication, Hoechst nuclear intensity, 48 h; Potency, µM (highest dose often 46.1 µM), inactives show at the highest dose activity, positive = re-replication, usual class: activators; 2.9% of 350,000 active; AID 624296, 2012; note: % of control where 0% means no effect; nearly all actives have a fitted effect of over 50% in size
SW480 rerep: A quantitative high throughput screen for small molecules that induce DNA re-replication in SW480 colon adenocarcinoma cells; SW480 DNA re-replication, Hoechst DNA content imaging, 48 h; Potency, µM (highest dose often 46.1 µM), inactives show at the highest dose re-replication activation, actives largely listed as activators; 1.8% of 340,000 active; AID 624297, 2012; note: % of control where 0% means no effect; nearly all actives have a fitted effect of over 55% in size
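Compounds, transferred as 23 nL by pin tool, were incubated with cells for 48 hr; DNA content per nucleus was then quantified by Hoechst staining and fluorescence plate imaging.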
KB-V1 cytotox: qHTS assay for MDR1-selective chemotherapeutics: Primary screen using the drug-selected MDR subline cells KB-V1; KB-V1 MDR cells viability, CellTiter-Glo, 72 h; Potency, µM (titrated, usually from 46.1 µM), hits mostly cytotoxic; 3.4% of 400,000 active; AID 1347076, 2019; note: % is set by controls: 0 for no effect and ±100 for the full control effect; nearly all actives have a fitted effect of over 60% in size
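Cytotoxicity via CellTiter-Glo luminescence after 72 h compound exposure at 37 degrees C. Cells: drug-selected KB-V1 line, DMEM phenol-red free plus 10% FBS. Compounds tested at multiple concentrations; normalized data fitted to concentration-effect curves.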
ALOX12 inh: Primary qHTS assay for inhibitors of human arachidonate 12S-lipoxygenase (ALOX12): Round 2; purified 12hLO, xylenol orange hydroperoxide absorbance; Potency, µM (highest dose often 108 µM), for inactives: at the highest dose activity change, negative = inhibition, most hits filed as inhibitors; 1.1% of 580,000 active; note: % is set by controls: 0 for no effect and ±100 for the full control effect
Target sequence (P18054 whole entry, looked up): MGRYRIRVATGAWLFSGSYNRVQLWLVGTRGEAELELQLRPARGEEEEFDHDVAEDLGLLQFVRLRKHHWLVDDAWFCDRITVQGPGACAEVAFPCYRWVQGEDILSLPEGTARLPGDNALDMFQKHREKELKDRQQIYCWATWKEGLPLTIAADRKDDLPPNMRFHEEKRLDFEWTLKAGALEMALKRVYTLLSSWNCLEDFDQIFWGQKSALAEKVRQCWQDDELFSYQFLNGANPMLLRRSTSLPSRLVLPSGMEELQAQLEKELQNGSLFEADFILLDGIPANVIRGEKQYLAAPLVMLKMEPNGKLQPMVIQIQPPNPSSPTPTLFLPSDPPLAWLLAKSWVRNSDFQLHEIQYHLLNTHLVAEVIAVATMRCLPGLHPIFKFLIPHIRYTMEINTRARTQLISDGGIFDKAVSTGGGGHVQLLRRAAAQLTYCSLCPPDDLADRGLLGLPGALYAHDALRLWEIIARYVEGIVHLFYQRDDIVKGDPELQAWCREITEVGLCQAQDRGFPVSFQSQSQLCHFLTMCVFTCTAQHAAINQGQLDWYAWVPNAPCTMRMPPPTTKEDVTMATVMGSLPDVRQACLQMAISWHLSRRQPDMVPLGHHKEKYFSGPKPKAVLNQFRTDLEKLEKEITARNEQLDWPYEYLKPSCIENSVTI
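Hydroperoxide product was detected by ferrous iron/xylenol orange as the 573 to 405 nm absorbance ratio. Arachidonic acid at 40 uM (final) was turned over for 30 min at room temperature by 150 nM human 12hLO, pH 7.0 Hepes buffer, after 15 min compound preincubation.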
PINK1 expr mod: A Quantitative High throughput Screen to Identify Chemical Modulators of PINK1 Expression; PINK1 immunofluorescence, high-content cytometry, 24 h; 0.2% of 410,000 active; AID 624263, 2012; Potency, µM (doses to about 76.6 µM), without a hit: at the highest dose activation (PINK1 increase), hits mostly activators; active = well fitted activation curve with a large enough effect; inconclusive = small, poorly fitted or top-dose-only effect; cell line not stated here; note: % of control where 0% means no effect; nearly all actives have a fitted effect of over 65% in size
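Stable cell line, 250 cells/well, 12 h attachment; compounds pinned at 5 concentrations, 24 h; CCCP control. Fixed with nuclear dye, primary antibodies 12 h at 10 degrees C, secondary plus cell stain; laser-scanning cytometer read.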
KB-3-1 tox: qHTS assay for MDR1-selective chemotherapeutics: Primary screen using the parental adenocarcinoma cell KB-3-1; KB-3-1 viability, CellTiter-Glo ATP luminescence, 72 h; Potency, µM (series often up to 46.1 µM), usual class: cytotoxic; 1.4% of 400,000 active; AID 1347075, 2019; note: % is set by controls: 0 for no effect and ±100 for the full control effect; nearly all actives have a fitted effect of over 60% in size
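Viability of parental KB-3-1 cells, measured by CellTiter-Glo luminescence, followed a 72 h incubation at 37 °C with pinned compounds in phenol-red-free DMEM containing 10% FBS.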
* hit, by the source's call; i = inactive; u = inconclusive; x = no result given; [ ] = dose if it differs, or a comment. An excerpt weighted towards active compounds, which were near 5.8% of everything screened. Unless noted, calls come from the whole dose curve; as a rule, active = well fitted curve in the direction sought with a large enough effect; inconclusive = small, poorly fitted or top-dose-only effect, or another doubt; inactive = no such curve, though single readings can be large; an effect the other way counts as inactive or inconclusive. Potency is the fitted concentration of half-maximal effect.

SMILES	MCF10A rereplic	SW480 rerep	KB-V1 cytotox	ALOX12 inh	PINK1 expr mod	KB-3-1 tox
C=CCc1ccccc1OCC(O)Cn1nc(C(N)=O)c2ccccc2c1=O (stereo unspecified)	x	x	x	8.4%	x	x
Cc1ccc(OCC(O)CNC2CCCC2)c(C)c1 (stereo unspecified)	8.2%	-1.4%	i	-0.9%	1.5%	i
Cc1ccc(S(=O)(=O)N2c3cc(C)ccc3OCC2C(C)(C)C)cc1 (stereo unspecified)	16.4µM*	u	u	0.0%	15.8%	u
NC(=S)N/N=C/C1=C(c2ccccc2)C2C=CC1C2 (stereo unspecified)	x	x	x	8.91µM*	x	x
O=C(c1ccoc1)N1CCN(c2cc(-c3ccccc3)nc3cc(-c4ccccc4)nn23)CC1	x	x	u	u	3.6%	16.4µM*
CC(C)CC1(C)OCC(CN2CCCCC2)O1 (stereo unspecified)	x	x	x	-15.5%	x	x
O=C(Nc1ccc(-c2nc3ccc(NC(=O)c4cccs4)cc3[nH]2)cc1)c1cccs1	u	u	i	u	6.3%	6.51µM*
CCCC(=O)NC(c1ccccc1)c1ccc2cccnc2c1O (stereo unspecified)	u	u	u	-22.2%	2.3%	u
COc1ccc(C(=O)CCS(=O)(=O)c2ccc(C)cc2)cc1OC	u	5.17µM*	i	-63.8%	-0.2%	i
C[n+]1ccc(/C=C/c2ccc(F)cc2)c2ccccc21	x	x	i	x	u	i
NC(=S)N/N=C\c1c2ccccc2cc2ccccc12	u	u	u	u	-3.4%	i
Nc1c(C(=O)c2ccccc2)sc(Nc2ccc(Cl)c(Cl)c2)c1C(=O)Nc1ccccc1	x	x	u	u	15.8µM*	i
Cc1ccnn1CCC(=O)O	0.5%	-7.5%	i	-15.7%	1.5%	i
COc1ccc2c(c1)c(CN1CCCC(c3[nH]ccc3C(N)=O)C1)cn2C (stereo unspecified)	x	x	x	1.7%	x	x
Cn1c(SCC(=O)c2ccc(F)cc2)nnc1-c1ccccc1Br	x	x	23.1µM*	-2.2%	0.1%	u
CNC(=O)CC1C(=O)N(c2ccc(Cl)cc2)C(=S)N1NC(=O)c1cccc(F)c1 (stereo unspecified)	2.8%	-16.9%	i	i	1.8%	i
O=C(NCCc1ccc2c(c1)OCCO2)c1ccc(NC(=O)c2ccco2)cc1	x	x	x	11.1%	x	x
C/C(=N\Nc1cc(C)nc(-c2ccccc2)n1)c1cccc([N+](=O)[O-])c1	0.731µM*	6.1%	i	-1.9%	5.5%	i
O=C(NC1CCCCC1)c1cccnc1Cl	x	x	x	15.8%	x	x
Cc1ccc2c(c1)C(=O)N1[C@H]3c4cc(Br)ccc4OC[C@@H]3[C@H](c3ccccc3)[C@]1(C)C(=O)N2	13µM*	22.2%	u	-17.2%	3.2%	i
CCCn1c(N)c(C(=O)CSc2cc(C)c3ccccc3n2)c(=O)[nH]c1=O	x	x	x	13.9%	x	x
CCNc1ncc2nc(-c3cn(C)c4ccccc34)c(=O)n(Cc3cccc(OC)c3)c2n1	x	x	x	-38.8%	4.1%	x
COc1ccc(CNC(=S)Nc2cc(C)ccc2C)cc1	0.5%	-1.4%	i	u	0.6%	i
CN(C)/C=C/C(=O)c1ccc(-c2ccc(Cl)cc2Cl)o1	u	-3.7%	u	1.58µM*	-0.1%	i
CN(C1=C(N2CCOCC2)C(=O)c2ccccc2C1=O)c1ccccc1	9.7%	5.8%	11.6µM*	-1.6%	-1.8%	i
